Each structure is given as a SMILES string. About 2,000 (0.91%) of roughly 220,000 compounds were called active. Inconclusive results (about 2%) are left out. These entries were drawn from the full list. Results with a measured potency or affinity are listed apart. Values without a mark were called inactive. Rule as the data show it: inconclusive = inhibition above about 80% without an active follow-up result; inactive = below that; test concentration not stated here.

The assay in a line: M. tuberculosis H37Rv growth inhibitors, H37Rv strain (AID 1626).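 Also: bacteria incubated seven days before Alamar blue readout; 0% = bacteria only wells and 100% = bacteria with antibiotic wells.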 Conditions: active compounds read high, concentration not given here.
For `Cc1ccc(-c2nnn(CC(=O)N3CCCCC3)n2)o1`, the inhibition was -0.84%.

As to `CC(OC(=O)C1=COCCO1)C(=O)Nc1ccccc1C#N` (centres undefined), the inhibition is -7.04%.

As to `CC(C)(C)NC(=O)Nc1ccc(Br)cc1`, the inhibition was -1.24%.

Turning to `CCC(C)NC(=O)Nc1ccc(Br)cc1` (centres undefined), the inhibition was 1.26%.

`COc1ccc(C(=O)/C=C\c2ccc(NC(=O)c3cccs3)cc2)cc1`: the inhibition is -0.27%.

Turning to `COc1c(Cl)cc(Cl)cc1C(=O)Nc1ccc(NC(=O)c2cccs2)cc1`, the inhibition is 56.1%.

As to `CC1SCC(=O)N(CC(=O)Nc2ccc3c(c2)OCCO3)C1=O` (centres undefined), the inhibition was 2.44%.

In the case of `Nc1nc2ccccc2n1C(=O)CCc1ccccc1`, the inhibition was 0.09%.

As for `Cn1c(CNC(=O)c2ccc(F)cc2)nc2ccccc21`, the inhibition is -0.81%.

As to `Nc1nc2ccccc2n1C(=O)c1ccco1`, the inhibition is 2.98%.

Consider `Cc1ccc(S(=O)(=O)/N=C(\c2ccc(F)cc2)n2c(C)nc3ccccc32)cc1`, for which the inhibition is 4.23%.

With `O=C(COc1ccc2ccccc2c1)N1c2ccccc2Sc2ccccc21`, the inhibition was 2.2%.

With `CN(Cc1ccccc1)S(=O)(=O)c1ccc(NS(C)(=O)=O)cc1`, the inhibition is -4.2%.

Take `CC(=O)Nc1cc(Br)ccc1O`: the inhibition was 3.76%.

For `CN(Cc1ccccc1)C(=O)c1cc2ccccc2o1`, the inhibition is 6.83%.

As for `CCOc1cc(C(=O)Nc2ccc(F)cc2)cc(Br)c1OC`, the inhibition is 9.07%.

For the molecule `CCN(CC)c1ccc(/C=N/OCC(=O)N2CCCc3ccccc32)cc1`, the inhibition is 1.23%.

As for `Cc1ccccc1-c1cnn(-c2cccc([N+](=O)[O-])c2)c1N`, the inhibition was 5.3%.

On to `CNc1c([N+](=O)[O-])cnn1-c1ccccc1Cl`, for which the inhibition is 4.21%.

For `O=C(CSc1nnc(NC(=O)Cc2ccccc2)s1)NCc1ccco1`, the inhibition is -1.92%.

For the molecule `O=C(O)c1sccc1S(=O)(=O)c1ccccc1`, the inhibition was -0.34%.

Regarding `Cn1nccc1C(=O)Oc1ccc(/C=N/NC(=O)c2ccccc2O)cc1`, the inhibition is -6.68%.

As for `Cc1nnc(Cl)c2nn(-c3ccccc3)c(C)c12`, the inhibition was -0.17%.

Consider `CC(C)(C)OC(=O)NCCCCCc1nnc(SCc2cccc(F)c2)o1`, for which the inhibition is 75%.

Regarding `Cc1ccc(CSc2nnc(CCNC(=O)OC(C)(C)C)o2)cc1`, the inhibition is 7.99%.

`CC(C)(C)OC(=O)NCCCCCc1nnc(SCc2ccc(F)cc2)o1`: the inhibition was 60.9%.

On to `Cc1cccc(CSc2nnc(CCNC(=O)OC(C)(C)C)o2)c1`, for which the inhibition was 15%.

With `O=S(=O)(NC1CCCc2ccccc21)c1cnc[nH]1` (centres undefined), the inhibition was 1.01%.

For `Nc1ccccc1C(=O)OCC(=O)c1ccc2c(c1)OCCO2`, the inhibition was -1.04%.

For the molecule `O=C(COC(=O)c1cccs1)c1ccc2ccccc2c1`, the inhibition was 7%.

Regarding `Nc1nc(N)c(N=Nc2ccc(SCC(=O)O)cc2)c(=O)[nH]1`, the inhibition is -4.15%.

As for `CN(C)S(=O)(=O)N(CC(=O)NCCSCc1ccccc1)c1ccccc1`, the inhibition is 22.6%.

For `Cc1ccc(CN2CCN(Cc3ccncc3)CC2CCO)o1` (centres undefined), the inhibition is -0.74%.

Regarding `CCN(CC)CCOC(=O)c1ccc([N+](=O)[O-])cc1`, the inhibition is 1.65%.

`O=C1c2ccccc2C(=O)N1c1ccc(Cl)cc1`: the inhibition is -5.9%.

As for `Cc1ccc(N2C(=O)C3C(c4ccccc4)(C2=O)C3(c2ccccc2)c2ccccc2)cc1` (centres undefined), the inhibition is 7.89%.

Regarding `Cc1cccc(N2C(=O)c3cccc4c(N5CCCCC5)c([N+](=O)[O-])cc(c34)C2=O)c1C`, the inhibition is 9.67%.

`CCc1ccccc1N1C(=O)c2cccc3c(N4CCOCC4)c([N+](=O)[O-])cc(c23)C1=O`: the inhibition is 7.95%.

Take `COCCNS(=O)(=O)c1cc(-c2nn(C)c(=O)c3ccccc23)ccc1C`: the inhibition was -0.86%.

`Cc1sc2nc(COC(=O)c3cccc(OC(F)F)c3)[nH]c(=O)c2c1C`: the inhibition was 11.1%.

As to `COc1ccccc1NC(=O)C(=O)N/N=C/c1ccc([N+](=O)[O-])s1`, the inhibition was 4.5%.

Consider `Cc1ccccc1NC(=O)/C=C/c1cccs1`, for which the inhibition was -3.01%.

Turning to `Cc1ccc(NC(=O)COC(=O)c2ccc([N+](=O)[O-])s2)c(C)c1`, the inhibition was 9.26%.

As for `Cc1cc([N+](=O)[O-])ccc1NC(=O)/C=C/c1cccs1`, the inhibition is -0.49%.

In the case of `CCNc1nc(NCC)nc(SCCOc2ccc(C)cc2)n1`, the inhibition is 15.1%.

For the molecule `COc1ccc(S(=O)(=O)NCC2CCCN(C(=O)c3ccco3)C2)cc1` (centres undefined), the inhibition is -5.58%.

In the case of `Cc1cc(CNC(=O)CC2C(=O)NCCN2CC(c2ccccc2)c2ccccc2)on1` (centres undefined), the inhibition was 1.54%.

In the case of `Cn1ncc2c(Nc3ccc(O)cc3)nc(Cl)nc21`, the inhibition was -3.66%.

With `Cn1ncc2c(Nc3ccccc3Cl)nc(Nc3ccccc3Cl)nc21`, the inhibition was 29.2%.

For the molecule `COc1ccc(-n2c(SCC(=O)O)nc3sc4c(c3c2=O)CCC4)cc1`, the inhibition is -7.18%.

Regarding `CCCn1c(Nc2ccc(Cl)cc2)nc2ccccc21`, the inhibition was 3.28%.

Take `Cc1nc2ccccc2n1Cc1n[nH]c(=S)n1-c1ccc(Cl)cc1`: the inhibition is -9.13%.

Consider `CCc1c(C)[nH]n(-c2nc(-c3ccccc3)cs2)c1=O`, for which the inhibition was 5.2%.

Take `NS(=O)(=O)c1ccc(N=Nc2c(-c3ccccc3)[nH]n(-c3nc(-c4ccccc4)cs3)c2=O)cc1`: the inhibition was 15.4%.

Turning to `CC(C)[C@H](NC(=O)NCc1ccc(F)cc1)C(=O)O`, the inhibition is -4.85%.

Take `COc1ccc(C(NC(=O)c2ccc(F)cc2)c2ccccc2)cc1` (centres undefined): the inhibition was -2.49%.

For the molecule `COc1ccc(-c2noc(CCCC(=O)Nc3cccnc3)n2)cc1OC`, the inhibition was -1.27%.

`COc1ccc(CNc2ccc3c(c2)CCC3)cc1OC`: the inhibition is 45.5%.

`CCOc1cc(CNc2ccc3c(c2)CCC3)ccc1OC`: the inhibition was 46.6%.

In the case of `CC(NC(=O)c1ccc(OC2CCN(S(=O)(=O)N(C)C)CC2)cc1)C1CC1` (centres undefined), the inhibition is -9.26%.

As to `CC(=O)c1ccc(N(C(=O)Cn2nnc3ccccc32)C(C(=O)NC2CCCCC2)c2cn(C)nc2C)cc1` (centres undefined), the inhibition is -5.66%.

Take `Clc1ncnc2scc(-c3ccccc3)c12`: the inhibition is -11.5%.

As for `Clc1nc(-c2cccnc2)nc2scc(-c3ccccc3)c12`, the inhibition is 8.19%.

With `O=C(OCc1nc2ccccc2s1)c1ccccc1O`, the inhibition was 16.7%.

`O=C(COC(=O)c1ccco1)Nc1nc2ccccc2s1`: the inhibition was -0.64%.

As to `Nc1ccc(C(=O)OCc2nc3ccccc3s2)cc1`, the inhibition is -2.83%.

With `O=C(COC(=O)c1ccc(Br)o1)Nc1nc2ccccc2s1`, the inhibition is -3.5%.

As to `CC(OC(=O)C(NC(=O)c1ccco1)C(C)C)C(=O)Nc1ncc(Cl)cc1Cl` (centres undefined), the inhibition is -14.4%.

`Cc1c(N=Cc2nc3ccccc3n2C)c(=O)n(-c2ccccc2)n1C`: the inhibition is -8.83%.

`CCN(CC)Cc1cc(C(=O)O)c(C)o1`: the inhibition is -8.95%.

For the molecule `Cc1ccc(C2(C)NC(=O)N(Cc3c(C)noc3C)C2=O)cc1` (centres undefined), the inhibition was -0.8%.

With `O=C(Nc1ccc([N+](=O)[O-])cn1)C1CC1`, the inhibition was 5.22%.

For `O=C(NCc1cccc(Cl)c1)c1ccco1`, the inhibition was 0.19%.

In the case of `CN1c2ccc([N+](=O)[O-])cc2CC2(C(=O)NC(=O)N(c3ccccc3)C2=O)C1c1ccccc1` (centres undefined), the inhibition was 76.5%.

As to `CC1CN2c3ccc([N+](=O)[O-])cc3CC3(C(=O)N(C)C(=O)N(C)C3=O)C2C(C)O1` (centres undefined), the inhibition was -12.5%.

For `CN1C(=O)N(C)C(=O)C2(Cc3cc([N+](=O)[O-])ccc3N(C)C2c2ccccc2)C1=O` (centres undefined), the inhibition is -13.2%.

With `CN1c2ccc([N+](=O)[O-])cc2CC2(C(=O)NC(=O)NC2=O)C1c1ccccc1` (centres undefined), the inhibition was 0.68%.

Take `COc1ccc2nc(C)cc(Sc3nc4ccccc4s3)c2c1`: the inhibition was 0.98%.

On to `COc1ccc(Cl)cc1N1C(=O)C2CCCN2C1c1sccc1C` (centres undefined), for which the inhibition was -9.7%.

Consider `CCCCC(Sc1nc(N)c(NC(=O)c2ccc(OC)cc2)c(=O)[nH]1)C(=O)O` (centres undefined), for which the inhibition is -2.8%.

Turning to `Cc1ccc(OCC(=O)Nc2ccc(S(=O)(=O)Nc3ccccn3)cc2)c(C)c1`, the inhibition is -1.52%.

In the case of `COc1ccc(/C=N/NC(=O)C(C)Sc2ccccn2)cc1[N+](=O)[O-]` (centres undefined), the inhibition is -3.03%.

Turning to `CCOc1cccc(CN2CCCC(CCC(=O)NCc3ccccc3F)C2)c1O` (centres undefined), the inhibition is -1.53%.

As for `CC1CCc2c(sc3nc(CSc4nnnn4C)[nH]c(=O)c23)C1` (centres undefined), the inhibition is 42.6%.

Regarding `CCCCNC(=O)Nc1cnn(CC)c1C(N)=O`, the inhibition is -2.68%.

For the molecule `O=C1O/C(=C\c2ccccc2)c2ccccc21`, the inhibition is 1.65%.

Regarding `O=C1O/C(=C/c2ccccc2)c2ccccc21`, the inhibition is 2.2%.

As to `Nc1nnc(SCC(=O)N2CCN(c3ccccc3)CC2)n1-c1ccccc1`, the inhibition is -16.5%.

For the molecule `Cc1[nH]nc2c1C(=O)CCC2`, the inhibition was -7.75%.

On to `CC(C)(C)c1csc(Sc2ncccc2[N+](=O)[O-])n1`, for which the inhibition is 7.08%.

In the case of `CC(C)(C)n1cnnc1Sc1ncccc1[N+](=O)[O-]`, the inhibition is -0.66%.

Take `O=c1ccnc(Sc2ncccc2[N+](=O)[O-])[nH]1`: the inhibition is 7.87%.

As for `Nc1nnc(Sc2ccc(Cl)cc2[N+](=O)[O-])s1`, the inhibition was 6.61%.

Take `Cc1ccc(N/C=C(\C#N)S(=O)(=O)c2ccccc2)cc1`: the inhibition was 1.01%.

For the molecule `CC(=O)c1cc(-c2ccc(F)cc2)n(CCC(=O)Nc2cc(C)[nH]n2)c1C`, the inhibition was 5.45%.

Turning to `Cn1c(N)c(-c2nc3cccnc3n2C)sc1=S`, the inhibition was 2.49%.

With `O=C(Nc1nc2ccccc2[nH]1)c1cccs1`, the inhibition is 56.3%.

As to `Cc1cc(NC(=O)c2ccc(C)s2)n(-c2nc3ccccc3[nH]2)n1`, the inhibition was 83.6%.

With `Cc1cc(NC(=O)c2cccs2)n(-c2nc3ccccc3[nH]2)n1`, the inhibition was 94.8%.

With `Cc1cc(NC(=O)c2ccccc2F)n(-c2nc3ccccc3[nH]2)n1`, the inhibition was 55.8%.

On to `COc1cccc(OC)c1C(=O)Nc1cc(C)nn1-c1nc2ccccc2[nH]1`, for which the inhibition is 53.2%.

With `COc1ccc(C(=O)Nc2cc(C)nn2-c2nc3ccccc3[nH]2)c(OC)c1`, the inhibition is 57.3%.

`CC(=O)Nc1nc2ccccc2[nH]1`: the inhibition was -9.36%.

As for `Cc1cc(NC(=O)c2ccccc2)n(-c2ccccc2)n1`, the inhibition is -5.06%.

As usually defined, the inhibition is the drop in the measured response relative to a control, in per cent.

These data come from PubChem BioAssay AID1626 (SRMLSC, 2009).
